Drawing on patent publication US20030059769, “High affinity nucleic acid ligands to lectins” (published 2003), this text covers binding signal for two sequences.

The assay concerns the target T1, L-selectin (LS-Rg) (Homo sapiens, UniProt P14151 P14151:39-332).
T1 sequence: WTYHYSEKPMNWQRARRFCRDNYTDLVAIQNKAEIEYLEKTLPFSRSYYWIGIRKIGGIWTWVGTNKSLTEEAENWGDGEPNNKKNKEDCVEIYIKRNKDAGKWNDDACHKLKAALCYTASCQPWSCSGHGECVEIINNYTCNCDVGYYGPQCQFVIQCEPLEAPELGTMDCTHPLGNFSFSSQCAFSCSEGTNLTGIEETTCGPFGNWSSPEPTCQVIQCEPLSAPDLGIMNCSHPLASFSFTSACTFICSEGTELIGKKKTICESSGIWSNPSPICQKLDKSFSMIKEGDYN
The assay is described as follows: filter; 26-nt hairpin truncate. As to conditions: tags: human IgG2 Fc fusion, chain copies: dimer, label: 32P; ssDNA.

GCGTTACAAGGTGCTAAACGTAACGT: the binding signal was found to be 100 fold weaker than LD227. Under CCAGTACAAGGTGCTAAACGTAATGG stands 20 fold weaker than LD201.
